# Experimental data as given in the antibiotic and cytotoxicity screens of Wong et al. (2023).
# Out of some 39,000 compounds screened, about 3,300 (8.5%) were called active. The sample as a whole holds a higher share of actives than the screen did.
# Test system: HepG2
# Assay: cytotoxicity call (relative viability < 0.9)
# Conditions: 10 µM
row,SMILES,cytotoxicity call
1,COc1ccccc1C#Cc1ccc2c(c1)O[C@H](CN(C)Cc1ccncc1)[C@H](C)CN([C@H](C)CO)S2(=O)=O,active
2,C[C@@H]1CN([C@@H](C)CO)C(=O)c2c(c3ccccc3n2C)-c2ccccc2CO[C@@H]1CN(C)C(=O)Nc1ccc(-c2ccccc2)cc1,inactive
3,COc1ccc(CN2C[C@@H](C)[C@H](OC)CN(C)C(=O)c3ccc(NC(=O)c4nc5ccccc5s4)cc3OC[C@@H]2C)cc1,inactive
4,C[C@H]1CN([C@@H](C)CO)C(=O)c2cccc(NC(=O)c3ccncc3)c2O[C@H]1CN(C)S(=O)(=O)c1cn(C)cn1,inactive
5,O=C1CN(S(=O)(=O)Cc2ccccc2)C[C@H]2[C@@H](c3ccc(C#Cc4cccc(F)c4)cc3)[C@H](CO)N12,active
6,C[C@H](CO)N1C[C@H](C)[C@H](CN(C)Cc2ccc(Oc3ccccc3)cc2)Oc2ccc(NS(=O)(=O)c3ccc(Cl)cc3)cc2CC1=O,active
7,CN(C)CC(=O)N1[C@H](CO)[C@@H](c2ccc(C3=CCCC3)cc2)C12CN(S(=O)(=O)Cc1ccccc1)C2,inactive
8,C[C@H]1CN([C@@H](C)CO)C(=O)c2cccc(NC(=O)CCCCCC(=O)Nc3ccccc3N)c2O[C@H]1CN(C)Cc1ccc(-c2ccccc2)cc1,inactive
9,NC1(C#Cc2cncc(C(=O)N3CCOCC3)c2)CCCCC1,inactive
10,C[C@@H]1CN([C@@H](C)CO)C(=O)c2cc(C#CCN(C)C)cnc2O[C@@H]1CN(C)S(C)(=O)=O,inactive
11,COCCOC(=O)C1=C(C)NC(C)=C(C(=O)OCC=Cc2ccccc2)C1c1cccc([N+](=O)[O-])c1 (stereo not drawn),active
12,N[C@H](CO)COCc1ccccc1,inactive
13,Cn1cc(C[C@@H](N)C(=O)O)c2ccccc21,inactive
14,Oc1ccc(Cl)c2cccnc12 [listing 2 of 2 here],active
15,NNC(=O)CN1CCCc2ccccc21,inactive
16,COc1ccc(NC(=O)Nc2ccc3c(c2)CC(=O)N([C@H](C)CO)C[C@@H](C)[C@H](CN(C)Cc2ccc(Cl)c(Cl)c2)O3)cc1,active
17,C[C@H](CO)N1C[C@H](C)[C@H](CN(C)C(=O)Nc2ccc(C(F)(F)F)cc2)Oc2ccc(NC(=O)Nc3ccc(F)cc3)cc2CC1=O,inactive
18,COc1ccc(CN(CCN(C)C)c2ncccn2)cc1.Cl,inactive
19,COc1ccc(CCNC(=O)[C@@H]2c3ccccc3C(=O)N(CC34CC5CC(CC(C5)C3)C4)[C@H]2c2ccc(CO)cc2)cc1,inactive
20,Cn1c(=O)c(=O)n(C)c2cc(S(=O)(=O)N3CCOCC3)ccc21,inactive
21,O=C(C[C@H]1C[C@@H]2c3cc(NC(=O)Nc4ccc(C(F)(F)F)cc4)ccc3O[C@@H]2[C@@H](CO)O1)NC1CCCCC1,inactive
22,COc1c(C)c2c(c(O)c1CC=C(C)CCC(=O)OCCN1CCOCC1)C(=O)OC2,inactive

row,SMILES,cytotoxicity call
1,C[C@H]1CN([C@@H](C)CO)C(=O)Cc2cc(NC(=O)NC3CCCCC3)ccc2O[C@H]1CN(C)S(C)(=O)=O,inactive
2,C[C@H]1CN([C@@H](C)CO)C(=O)c2cccc(NC(=O)NC3CCCCC3)c2O[C@@H]1CN(C)Cc1ccc(Oc2ccccc2)cc1,inactive
3,NC(=O)c1cc(Cl)ccn1,inactive
4,CC(C)C(C)C=CC(C)C1CCC2C3=CC=C4CC(O)CCC4(C)C3CCC21C (stereo not drawn),inactive
5,COc1ccc([Si](C)(C)[C@H]2[C@H](CC(=O)N3CCC[C@H]3CO)O[C@@]3(C(=O)N(Cc4ccc(N5C(=O)c6cccc7cccc5c67)cc4)c4ccccc43)[C@@H]2C)cc1,inactive
6,O=C(N[C@@H]1CC=CC[C@H](CC(=O)N(CCO)Cc2ccccc2)C(=O)N[C@@H](Cc2ccccc2)COC1=O)OCC1c2ccccc2-c2ccccc21,inactive
7,Cc1ccc(S(=O)(=O)N(C)C[C@H]2OCCCC[C@H](C)Oc3ccc(NS(=O)(=O)c4ccc(F)cc4)cc3C(=O)N([C@@H](C)CO)C[C@H]2C)cc1,inactive
8,C[C@@H]1CN([C@@H](C)CO)C(=O)c2cccc(NS(=O)(=O)c3ccccc3)c2O[C@@H]1CN(C)S(=O)(=O)c1ccccc1,inactive
9,COc1ccc(-n2nc(C(=O)NCC(=O)N3CCN(c4ccccc4)CC3)c3ccccc3c2=O)c(OC)c1,inactive
10,C[C@@H]1CCCCO[C@H](CN(C)Cc2ccc(C(=O)Nc3ccccc3N)cc2)[C@@H](C)CN([C@H](C)CO)C(=O)c2cc(NC(=O)c3ccccc3)ccc2O1,active
11,COc1ccc(CN(C)C[C@H]2Oc3c(NC(=O)c4cc(C)nn4C)cccc3C(=O)N([C@@H](C)CO)C[C@@H]2C)cc1,inactive
12,Cc1ccc(S(=O)(=O)Nc2ccc3c(c2)CC(=O)N([C@H](C)CO)C[C@@H](C)[C@H](CN(C)Cc2ccc(C(F)(F)F)cc2)O3)cc1,inactive
13,Oc1ccc(Cl)c2cccnc12 [listing 1 of 2 here],active
14,CC(=O)N1CC(=O)N(c2cnn(C)c2)C[C@]12CCN(C(=O)c1cnc(C)cn1)C2,inactive
15,C[C@@H]1CN([C@@H](C)CO)C(=O)c2cc(NC(=O)Nc3ccccc3)ccc2O[C@@H]1CN(C)C(=O)Nc1ccc(C(F)(F)F)cc1,inactive
16,C[C@H](CO)N1C[C@H](C)[C@@H](CN(C)Cc2ccc(Oc3ccccc3)cc2)Oc2ccc(NC(=O)CCCN(C)C)cc2CC1=O,inactive
17,Cc1ccc(S(=O)(=O)Nc2ccc3c(c2)C(=O)N([C@@H](C)CO)C[C@H](C)[C@@H](CN(C)S(=O)(=O)c2ccc(F)cc2)OCCCC[C@@H](C)O3)cc1,inactive
18,COc1ccc(NC(=O)Nc2ccc3c(c2)C(=O)N([C@H](C)CO)C[C@@H](C)[C@H](CN(C)C(=O)C2CCCCC2)OCCCC[C@H](C)O3)cc1,inactive
19,O=S(=O)(NCCCN(C/C=C/c1ccc(F)cc1)C/C=C/c1ccc(F)cc1)c1cccc2cnccc12,inactive
20,O=C(C[C@@H]1CC[C@H]2[C@@H](COC[C@@H](O)CN2C(=O)c2ccncc2)O1)NC1CCC1,inactive
21,NC1CCN(C(=O)c2c[nH]c3ccccc23)CC1,inactive
